Data: PubChem BioAssay (NCATS)
Results filed as inconclusive are left out. Entries that show only a call come without a potency. Values without a mark were called inactive. Active and inactive are the calls of the source. Calls come from the whole dose curve; as a rule, active = well fitted curve in the direction sought with a large enough effect; inconclusive = small, poorly fitted or top-dose-only effect, or another doubt; inactive = no such curve, though single readings can be large; an effect the other way counts as inactive or inconclusive.

How the values were obtained:
[1] = qHTS of pediatric cancer cell lines to identify multiple opportunities for drug repurposing: Primary screen for DAOY cells (AID 1347090); note: series mostly up to about 46 µM; nearly all actives have a fitted effect of over 55% in size
In short: (§1)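 Viability measured as metabolically active cells via CellTiter-Glo luminescence following 48 hours of compound exposure, 11-point dilutions in confirmatory testing. 500-1,000 cells/well plated 5 hours before dosing; controls were DMSO and 2.3 µM bortezomib.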

[2] = qHTS of pediatric cancer cell lines to identify multiple opportunities for drug repurposing: Primary screen for U-2 OS cells (AID 1347096); note: nearly all actives have a fitted effect of over 50% in size
In short: (§2)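 Viability after 48 h compound treatment at 37C, 500-1,000 cells/well, read as ATP luminescence with CellTiter-Glo. Primary screens used 11-point (MIPE, 0.78 nM-46 µM) or 8-point (NPC, 0.59 nM-46 µM) final concentrations; follow-up screens used 11-point dilutions.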

[3] = qHTS of pediatric cancer cell lines to identify multiple opportunities for drug repurposing: Primary screen for LAN-5 cells (AID 1347100)
In short: as §2

[4] = qHTS of pediatric cancer cell lines to identify multiple opportunities for drug repurposing: Primary screen for BT-12 cells (AID 1347101); note: nearly all actives have a fitted effect of over 25% in size; note: potency is the fitted concentration of half-maximal effect
In short: (§3)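 Cells (500-1,000/well) rested 5 h, then received compounds for 48 h; metabolically active cells were measured by CellTiter-Glo luminescence. Final concentrations spanned up to 46 µM (MIPE, 11-point) or 0.59 nM-46 µM (NPC, 8-point) in primary screens, 11-point in follow-ups.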

[5] = qHTS of pediatric cancer cell lines to identify multiple opportunities for drug repurposing: Primary screen for OHS-50 cells (AID 1347103); note: nearly all actives have a fitted effect of over 40% in size; note: potency is the fitted concentration of half-maximal effect
In short: as §3

[6] = qHTS of pediatric cancer cell lines to identify multiple opportunities for drug repurposing: Primary screen for MG 63 (6-TG R) cells (AID 1347105); note: nearly all actives have a fitted effect of over 50% in size
In short: (§4)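 Plated cells (500-1,000 per well, growth media) were allowed to settle for 5 hours, treated with compound dilutions for 48 hours, then lysed with CellTiter-Glo for 15 min at room temperature before luminescence reading.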

[7] = qHTS of pediatric cancer cell lines to identify multiple opportunities for drug repurposing: Primary screen for control Hh wild type fibroblast cells (AID 1347106);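 note: series mostly up to about 46 µM; a drop in luminescence marks cytotoxicity and a rise apparent proliferation; nearly all actives have a fitted effect of over 55% in size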
In short: as §2

[8] = qHTS of pediatric cancer cell lines to identify multiple opportunities for drug repurposing: Primary screen for Rh30 cells (AID 1347107); note: series mostly up to about 46 µM; nearly all actives have a fitted effect of over 75% in size
In short: as §2

[9] = qHTS of pediatric cancer cell lines to identify multiple opportunities for drug repurposing: Primary screen for SJ-GBM2 cells (AID 1347091)
In short: as §1

[10] = qHTS of pediatric cancer cell lines to identify multiple opportunities for drug repurposing: Primary screen for A673 cells (AID 1347092); note: nearly all actives have a fitted effect of over 45% in size
In short: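 Cells are plated, rested 5 h, dosed by pintool, incubated 48 h, then lysed with CellTiter-Glo and read by luminescence. DMSO is the neutral control; bortezomib at 2.3 uM final is the positive control.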

[11] = qHTS of pediatric cancer cell lines to identify multiple opportunities for drug repurposing: Primary screen for SK-N-MC cells (AID 1347093); note: series mostly up to about 46 µM
In short: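 Metabolically active cells were quantified by ATP-dependent luminescence (CellTiter-Glo, 15 min at room temperature) following 48 h treatment. Cells had been plated at 500-1,000 per well and settled for 5 h beforehand.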

[12] = qHTS of pediatric cancer cell lines to identify multiple opportunities for drug repurposing: Primary screen for BT-37 cells (AID 1347094); note: series mostly up to about 57 µM
In short: as §4

[13] = qHTS of pediatric cancer cell lines to identify multiple opportunities for drug repurposing: Primary screen for NB-EBc1 cells (AID 1347095)
In short: as §4

[14] = qHTS of pediatric cancer cell lines to identify multiple opportunities for drug repurposing: Primary screen for SK-N-SH cells (AID 1347098); note: nearly all actives have a fitted effect of over 65% in size; note: potency is the fitted concentration of half-maximal effect
In short: as §3

[15] = qHTS of pediatric cancer cell lines to identify multiple opportunities for drug repurposing: Primary screen for NB1643 cells (AID 1347099); note: nearly all actives have a fitted effect of over 50% in size
In short: as §4

[16] = qHTS of pediatric cancer cell lines to identify multiple opportunities for drug repurposing: Primary screen for RD cells (AID 1347104); note: nearly all actives have a fitted effect of over 55% in size
In short: as §4

[17] = qHTS of pediatric cancer cell lines to identify multiple opportunities for drug repurposing: Primary screen for Rh41 cells (AID 1347108);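 note: series mostly up to about 46 µM; luminescence drop marks cytotoxic hits; nearly all actives have a fitted effect of over 70% in size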
In short: as §4

[18] = qHTS of pediatric cancer cell lines to identify multiple opportunities for drug repurposing: Primary screen for Saos-2 cells (AID 1347097); note: nearly all actives have a fitted effect of over 40% in size
In short: as §4

[19] = qHTS of pediatric cancer cell lines to identify multiple opportunities for drug repurposing: Primary screen for Rh18 cells (AID 1347102); note: nearly all actives have a fitted effect of over 65% in size
In short: as §2

[20] = qHTS of pediatric cancer cell lines to identify multiple opportunities for drug repurposing: Confirmatory screen for A673 cells (AID 1347110);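 note: cells exposed to compound for 48 h before the viability read; nearly all actives have a fitted effect of over 65% in size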
In short: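 Cells plated at 500-1,000/well were treated five hours later with multi-point dilutions up to 46 µM final. After two days, CellTiter-Glo was added and luminescence read.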

## O=C(NO)c1ccccc1
[1]
  Potency: inactive
[2]
  Potency: inactive
[3]
  Potency: inactive
[4]
  Potency: inactive
[5]
  Potency: inactive
[6]
  Potency: inactive
[7]
  Potency: inactive
[8]
  Potency: inactive

## CCCC(=O)Nc1ccc(O)c(C(C)=O)c1
[9]
  Potency: inactive
[10]
  Potency: inactive
[11]
  Potency: inactive
[12]
  Potency: inactive
[13]
  Potency: inactive
[2]
  Potency: inactive
[14]
  Potency: inactive
[15]
  Potency: inactive
[3]
  Potency: inactive
[4]
  Potency: inactive
[5]
  Potency: inactive
[16]
  Potency: inactive
[6]
  Potency: inactive
[7]
  Potency: inactive
[8]
  Potency: inactive
[17]
  Potency: inactive

## CN1CC(=O)N2[C@H](c3ccc4c(c3)OCO4)c3[nH]c4ccccc4c3C[C@@H]2C1=O
[9]
  Potency: inactive
[10]
  Potency: inactive
[11]
  Potency: inactive
[12]
  Potency: inactive
[2]
  Potency: inactive
[18]
  Potency: inactive
[14]
  Potency: inactive
[15]
  Potency: inactive
[3]
  Potency: inactive
[4]
  Potency: inactive
[19]
  Potency: inactive
[5]
  Potency: inactive
[6]
  Potency: inactive
[7]
  Potency: inactive
[8]
  Potency: inactive
[17]
  Potency: inactive

## CC(C(O)c1ccccc1)N(C)CCOC(c1ccccc1)c1ccccc1 (stereo not drawn)
[1]
  Potency: inactive
[13]
  Potency: inactive
[14]
  Potency: 30.7 µM (active)
[15]
  Potency: inactive
[4]
  Potency: 21.9 µM (active)
[5]
  Potency: 27.6 µM (active)
[6]
  Potency: inactive
[7]
  Potency: inactive
[8]
  Potency: inactive
[17]
  Potency: inactive

## Nc1nnnn1-c1ccccc1
[9]
  Potency: inactive
[10]
  Potency: inactive
[12]
  Potency: inactive
[13]
  Potency: inactive
[2]
  Potency: inactive
[18]
  Potency: inactive
[14]
  Potency: inactive
[15]
  Potency: inactive
[3]
  Potency: inactive
[4]
  Potency: inactive
[5]
  Potency: inactive
[16]
  Potency: inactive
[6]
  Potency: inactive
[7]
  Potency: inactive
[8]
  Potency: inactive
[17]
  Potency: inactive

## CCCC(CCC)(C(=O)OCC)C(=O)OCC
[9]
  Potency: inactive
[10]
  Potency: inactive
[11]
  Potency: inactive
[12]
  Potency: inactive
[2]
  Potency: inactive
[18]
  Potency: inactive
[14]
  Potency: inactive
[15]
  Potency: inactive
[4]
  Potency: inactive
[5]
  Potency: inactive
[16]
  Potency: inactive
[7]
  Potency: inactive
[8]
  Potency: inactive
[17]
  Potency: inactive

## CCCCC(=O)OCC(=O)[C@H]1[C@H](C)C[C@H]2[C@@H]3C[C@H](F)C4=CC(=O)C=C[C@]4(C)[C@@]3(F)[C@@H](O)C[C@@]21C
[9]
  Potency: inactive
[10]
  Potency: inactive
[11]
  Potency: inactive
[12]
  Potency: inactive
[2]
  Potency: inactive
[18]
  Potency: inactive
[14]
  Potency: inactive
[15]
  Potency: inactive
[3]
  Potency: inactive
[4]
  Potency: inactive
[19]
  Potency: inactive
[16]
  Potency: inactive
[6]
  Potency: inactive
[7]
  Potency: inactive
[8]
  Potency: inactive
[17]
  Potency: inactive

## Cc1[nH]cnc1-c1ccc(Cl)cc1
[9]
  Potency: inactive
[10]
  Potency: inactive
[11]
  Potency: inactive
[12]
  Potency: inactive
[13]
  Potency: inactive
[2]
  Potency: inactive
[18]
  Potency: inactive
[15]
  Potency: inactive
[3]
  Potency: inactive
[4]
  Potency: inactive
[19]
  Potency: inactive
[5]
  Potency: inactive
[16]
  Potency: inactive
[7]
  Potency: inactive
[8]
  Potency: inactive
[17]
  Potency: inactive

## C=CCOc1cc(Cl)ccc1C(=O)NCCN(CC)CC
[9]
  Potency: inactive
[10]
  Potency: inactive
[11]
  Potency: inactive
[12]
  Potency: inactive
[2]
  Potency: inactive
[18]
  Potency: inactive
[14]
  Potency: inactive
[15]
  Potency: inactive
[3]
  Potency: inactive
[4]
  Potency: inactive
[19]
  Potency: inactive
[16]
  Potency: inactive
[7]
  Potency: inactive
[8]
  Potency: inactive

## CCCc1c2oc(C(=O)O)cc(=O)c2cc2c(=O)cc(C(=O)O)n(CC)c12
[9]
  Potency: inactive
[10]
  Potency: inactive
[12]
  Potency: inactive
[13]
  Potency: inactive
[2]
  Potency: inactive
[18]
  Potency: inactive
[14]
  Potency: inactive
[15]
  Potency: inactive
[3]
  Potency: inactive
[4]
  Potency: inactive
[19]
  Potency: inactive
[5]
  Potency: inactive
[16]
  Potency: inactive
[7]
  Potency: inactive
[8]
  Potency: inactive

## COC(=O)c1c(Cl)c(Cl)c(C(=O)OC)c(Cl)c1Cl
[9]
  Potency: inactive
[10]
  Potency: inactive
[11]
  Potency: inactive
[12]
  Potency: inactive
[2]
  Potency: inactive
[18]
  Potency: inactive
[14]
  Potency: inactive
[15]
  Potency: inactive
[3]
  Potency: inactive
[4]
  Potency: inactive
[19]
  Potency: inactive
[16]
  Potency: inactive
[6]
  Potency: inactive
[7]
  Potency: inactive
[8]
  Potency: inactive
[17]
  Potency: inactive

## CCC(=O)O[C@]1(C(=O)COC)[C@@H](C)C[C@H]2[C@@H]3CCC4=CC(=O)C=C[C@]4(C)C3(F)[C@@H](O)C[C@@]21C (stereo partly drawn)
[9]
  Potency: inactive
[10]
  Potency: inactive
[11]
  Potency: inactive
[12]
  Potency: inactive
[13]
  Potency: inactive
[2]
  Potency: inactive
[14]
  Potency: inactive
[15]
  Potency: inactive
[4]
  Potency: inactive
[19]
  Potency: inactive
[5]
  Potency: inactive
[6]
  Potency: inactive
[7]
  Potency: inactive
[8]
  Potency: inactive
[17]
  Potency: inactive
[20]
  Potency: inactive

## CC(C)C[C@@H]1[C@H](c2ccccc2)OC(=O)N1CCCN1CCCCCC1
[9]
  Potency: inactive
[10]
  Potency: inactive
[11]
  Potency: inactive
[12]
  Potency: inactive
[13]
  Potency: inactive
[2]
  Potency: inactive
[18]
  Potency: inactive
[14]
  Potency: inactive
[15]
  Potency: inactive
[3]
  Potency: inactive
[19]
  Potency: inactive
[6]
  Potency: inactive
[7]
  Potency: inactive
[8]
  Potency: inactive
[17]
  Potency: inactive
